# Among all 5,500 compounds or so, about 2,000 (36%) were called active. Roughly 18% stayed inconclusive and do not appear here. The list shows a part of the results. A number with no mark means an inactive call. No stated cut-off is given here; in the data, active means normalized growth mostly below about 0.91 (no sharp cut-off); inconclusive means no clear call, values can overlap the other calls; inactive means mostly above about 0.92.
# Assay: chemical genetic growth profiling, strain panel (AID 1159580);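 further: tested at 20 µM; growth read once vehicle control cultures reached saturation at 30 °C; 1 = growth at the plate median or of vehicle wells; lower values mean less growth of the strain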
# Settings: S. cerevisiae deletion strains, growth OD
structure (smiles),measurement,setting,value
CCOC(=O)C(C)(N)Cc1ccc(O)c(O)c1 (stereo not given),normalized growth,"locus YAL021C, strain ccr4, active compounds read low",0.967
same,normalized growth,"locus YAL026C, strain drs2, active compounds read low",0.958
same,normalized growth,"locus YAL030W, strain snc1, active compounds read low",0.965
same,normalized growth,"locus YBL061C, strain skt5, active compounds read low",0.965
same,normalized growth,"locus YBR009C, strain hhf1, active compounds read low",0.984
same,normalized growth,"locus YBR023C, strain chs3, active compounds read low",0.981
same,normalized growth,"locus YBR171W, strain sec66, active compounds read low",0.967
same,normalized growth,"locus YBR231C, strain swc5, active compounds read low",0.992
same,normalized growth,"locus YBR279W, strain paf1, active compounds read low",0.993
same,normalized growth,"locus YCL011C, strain gbp2, active compounds read low",0.983
same,normalized growth,"locus YCL016C, strain dcc1, active compounds read low",0.971
same,normalized growth,"locus YCL061C, strain MRC1, active compounds read low",0.965
same,normalized growth,"locus YCL069W, strain vba3, active compounds read low",0.989
same,normalized growth,"locus YCR088W, strain abp1, active compounds read low",0.995
same,normalized growth,"locus YDL005C, strain med2, active compounds read low",0.986
same,normalized growth,"locus YDL040C, strain nat1, active compounds read low",0.993
same,normalized growth,"locus YDR001C, strain nth1, active compounds read low",0.982
same,normalized growth,"locus YDR069C, strain doa4, active compounds read low",0.944
same,normalized growth,"locus YDR137W, strain rgp1, active compounds read low",0.956
same,normalized growth,"locus YDR159W, strain sac3, active compounds read low",0.953
same,normalized growth,"locus YDR195W, strain ref2",0.985
same,normalized growth,"locus YDR297W, strain sur2, active compounds read low",0.974
same,normalized growth,"locus YDR334W, strain swr1, active compounds read low",0.921
same,normalized growth,"locus YDR335W, strain msn5, active compounds read low",0.971
same,normalized growth,"locus YDR392W, strain spt3, active compounds read low",0.964
same,normalized growth,"locus YEL003W, strain gim4, active compounds read low",0.98
same,normalized growth,"locus YEL037C, strain rad23, active compounds read low",0.983
same,normalized growth,"locus YEL061C, strain CIN8 (second series), active compounds read low",0.988
same,normalized growth,"locus YER015W, strain faa2, active compounds read low",0.952
same,normalized growth,"locus YER016W, strain bim1, active compounds read low",0.992
same,normalized growth,"locus YER111C, strain swi4, active compounds read low",0.968
same,normalized growth,"locus YER155C, strain BEM2 (second series), active compounds read low",0.977
same,normalized growth,"locus YFR010W, strain ubp6, active compounds read low",0.976
same,normalized growth,"locus YGL167C, strain pmr1, active compounds read low",0.946
same,normalized growth,"locus YGL173C, strain kem1, active compounds read low",0.945
same,normalized growth,"locus YGL227W, strain vid30, active compounds read low",0.983
same,normalized growth,"locus YGL240W, strain doc1, active compounds read low",0.958
same,normalized growth,"locus YGL253W, strain hxk2, active compounds read low",0.978
same,normalized growth,"locus YHR013C, strain ard1, active compounds read low",0.951
same,normalized growth,"locus YHR027C, strain rpn1, active compounds read low",0.947
same,normalized growth,"locus YHR030C, strain SLT2, active compounds read low",1.08
same,normalized growth,"locus YHR079C, strain IRE1, active compounds read low",1.08
same,normalized growth,"locus YHR142W, strain chs7, active compounds read low",0.989
same,normalized growth,"locus YJL092W, strain hpr5, active compounds read low",0.978
same,normalized growth,"locus YJL095W, strain BCK1 (second series), active compounds read low",0.973
same,normalized growth,"locus YJL095W, strain BCK1, active compounds read low",1.02
same,normalized growth,"locus YJL115W, strain asf1, active compounds read low",0.95
same,normalized growth,"locus YJL129C, strain trk1, active compounds read low",0.994
same,normalized growth,"locus YJL154C, strain vps35, active compounds read low",0.986
same,normalized growth,"locus YJL164C, strain tpk1, active compounds read low",0.963
same,normalized growth,"locus YJL166W, strain qcr8, active compounds read low",0.985
same,normalized growth,"locus YJL187C, strain SWE1, active compounds read low",0.977
same,normalized growth,"locus YJR066W, strain TOR1, active compounds read low",1
same,normalized growth,"locus YKL160W, strain elf1, active compounds read low",0.987
same,normalized growth,"locus YKR026C, strain gcn3, active compounds read low",0.971
same,normalized growth,"locus YKR091W, strain srl3, active compounds read low",0.998
same,normalized growth,"locus YLL001W, strain dnm1, active compounds read low",0.974
same,normalized growth,"locus YLL026W, active compounds read low",0.971
same,normalized growth,"locus YLL041C, strain sdh2, active compounds read low",0.962
same,normalized growth,"locus YLR027C, strain aat2, active compounds read low",0.962
same,normalized growth,"locus YLR113W, strain HOG1, active compounds read low",1
same,normalized growth,"locus YLR221C, strain rsa3, active compounds read low",0.976
same,normalized growth,"locus YLR258W, strain gsy2, active compounds read low",0.986
same,normalized growth,"locus YLR262C, strain YPT6 (second series), active compounds read low",0.881
same,normalized growth,"locus YLR320W, strain mms22, active compounds read low",0.988
same,normalized growth,"locus YLR342W, strain FKS1, active compounds read low",0.977
same,normalized growth,"locus YLR357W, strain rsc2, active compounds read low",0.969
same,normalized growth,"locus YLR370C, strain arc18, active compounds read low",0.981
same,normalized growth,"locus YLR384C, strain iki3, active compounds read low",0.958
same,normalized growth,"locus YML120C, strain ndi1, active compounds read low",0.974
same,normalized growth,"locus YMR058W, strain fet3, active compounds read low",0.946
same,normalized growth,"locus YMR125W, strain sto1, active compounds read low",0.998
same,normalized growth,"locus YMR129W, active compounds read low",0.997
same,normalized growth,"locus YMR205C, strain PFK2, active compounds read low",0.971
same,normalized growth,"locus YMR231W, strain pep5, active compounds read low",0.972
same,normalized growth,"locus YNL071W, strain lat1, active compounds read low",1
same,normalized growth,"locus YNL183C, strain NPR1, active compounds read low",0.987
same,normalized growth,"locus YNL209W, strain ssb2, active compounds read low",0.961
same,normalized growth,"locus YNL248C, strain rpa49, active compounds read low",0.984
same,normalized growth,"locus YNL322C, strain KRE1 (second series), active compounds read low",0.979
same,normalized growth,"locus YNR049C, strain mso1, active compounds read low",0.972
same,normalized growth,"locus YOR001W, strain rrp6, active compounds read low",0.977
same,normalized growth,"locus YOR070C, strain gyp1, active compounds read low",0.978
same,normalized growth,"locus YOR080W, strain dia2, active compounds read low",0.982
same,normalized growth,"locus YOR083W, strain WHI5, active compounds read low",0.983
same,normalized growth,"locus YOR106W, strain vam3, active compounds read low",0.859 (active)
same,normalized growth,"locus YOR231W, strain MKK1, active compounds read low",1.06
same,normalized growth,"locus YOR265W, strain rbl2, active compounds read low",0.969
same,normalized growth,"locus YOR270C, strain vph1, active compounds read low",0.951
same,normalized growth,"locus YOR290C, strain snf2, active compounds read low",0.946
same,normalized growth,"locus YPL051W, strain arl3, active compounds read low",0.964
same,normalized growth,"locus YPL078C, strain atp4, active compounds read low",0.984
same,normalized growth,"locus YPL106C, strain sse1, active compounds read low",0.886
same,normalized growth,"locus YPL240C, strain hsp82, active compounds read low",0.975
same,normalized growth,"locus YPL256C, strain CLN2, active compounds read low",1.06

# From PubChem BioAssay AID1159580 (chemical genetic matrix, 2015)
